Data on 15 compounds can be found in PubChem BioAssay.

For part of these data: Potency and affinity values are given separately. The source made the active and inactive calls.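 The calls were made as follows, unless noted: active = earlier screen potentiator hit that boosts the TRPC4 ion channel at some dose, with a dose response; inactive = no potentiation, no dose response, or not a prior hit.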

Assay [1] deals with TRPC4 beta (transient receptor potential cation channel C4), mouse. Briefly: activators of mouse TRPC4 channel, confirmation, cell-based, Fluo4 calcium, HEK293 TRPC4beta/mu-opioid, duplicates, 10 µM (AID 2426;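 active = fluorescence ratio normalized to control raised more than 50% in primary screen plus both repeat runs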). To be noted: Fluo4 calcium fluorescence, at 10 µM; active compounds read high.
The subject of assay [2] is transient receptor potential cation channel C4 beta (TRPC4), mouse. The assay can be described thus: activators of mouse TRPC4 channel, confirmation, cell-based, second round, Fluo4, HEK293 TRPC4beta/mu-opioid, 1 µM (AID 2461;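 active = primary screen active and over 50% activation in each of two duplicate runs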). Particulars: Fluo4 calcium fluorescence, at 1 µM; active compounds read high.
For assay [3], the system named is TRPC4 (transient receptor potential cation channel C4 beta), mouse. Briefly: positive allosteric modulators of mouse TRPC4, confirmation, cell-based, second round, Fluo-4, HEK293 TRPC4beta/mu-opioid, 1 µM (AID 2554;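 active = primary screen hit whose fluorescence ratio, in both repeats, exceeds the weak agonist control mean by 3 SD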). Particulars: DAMGO EC20, Fluo-4 calcium flux, at 1 µM; active compounds read high. On the technique in general: Calcium assays in cells follow changes in intracellular calcium, usually with a dye or a luminescent sensor.

Assay [4] relates to TRPC4 beta (transient receptor potential cation channel C4), mouse. Briefly: positive allosteric modulators of mouse TRPC4, confirmation, cell-based, Fluo-4, HEK293 TRPC4beta/mu-opioid (AID 2555;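 active = primary screen hit whose calcium fluorescence ratio, in both repeats, exceeds the weak agonist control mean by 3 SD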). To be noted: DAMGO EC20, Fluo-4 calcium flux, at 10 µM; active compounds read high.
The target of assay [5] is Short transient receptor potential channel 4 (Mus musculus) (UniProt Q9QUQ5). The assay can be described thus: inhibitors of mouse TRPC4 channel, confirmation, cell-based, Fluo4, HEK293 TRPC4beta/mu-opioid (AID 2636;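 active = calcium signal cut by more than 3 SD below the full-agonist control yet still positive, in both repeats and the earlier primary screen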). Particulars: DAMGO, Fluo4 calcium flux, at 10 µM; active compounds read high.
Sequence of Short transient receptor potential channel 4 (Mus musculus) (Q9QUQ5 whole entry, looked up): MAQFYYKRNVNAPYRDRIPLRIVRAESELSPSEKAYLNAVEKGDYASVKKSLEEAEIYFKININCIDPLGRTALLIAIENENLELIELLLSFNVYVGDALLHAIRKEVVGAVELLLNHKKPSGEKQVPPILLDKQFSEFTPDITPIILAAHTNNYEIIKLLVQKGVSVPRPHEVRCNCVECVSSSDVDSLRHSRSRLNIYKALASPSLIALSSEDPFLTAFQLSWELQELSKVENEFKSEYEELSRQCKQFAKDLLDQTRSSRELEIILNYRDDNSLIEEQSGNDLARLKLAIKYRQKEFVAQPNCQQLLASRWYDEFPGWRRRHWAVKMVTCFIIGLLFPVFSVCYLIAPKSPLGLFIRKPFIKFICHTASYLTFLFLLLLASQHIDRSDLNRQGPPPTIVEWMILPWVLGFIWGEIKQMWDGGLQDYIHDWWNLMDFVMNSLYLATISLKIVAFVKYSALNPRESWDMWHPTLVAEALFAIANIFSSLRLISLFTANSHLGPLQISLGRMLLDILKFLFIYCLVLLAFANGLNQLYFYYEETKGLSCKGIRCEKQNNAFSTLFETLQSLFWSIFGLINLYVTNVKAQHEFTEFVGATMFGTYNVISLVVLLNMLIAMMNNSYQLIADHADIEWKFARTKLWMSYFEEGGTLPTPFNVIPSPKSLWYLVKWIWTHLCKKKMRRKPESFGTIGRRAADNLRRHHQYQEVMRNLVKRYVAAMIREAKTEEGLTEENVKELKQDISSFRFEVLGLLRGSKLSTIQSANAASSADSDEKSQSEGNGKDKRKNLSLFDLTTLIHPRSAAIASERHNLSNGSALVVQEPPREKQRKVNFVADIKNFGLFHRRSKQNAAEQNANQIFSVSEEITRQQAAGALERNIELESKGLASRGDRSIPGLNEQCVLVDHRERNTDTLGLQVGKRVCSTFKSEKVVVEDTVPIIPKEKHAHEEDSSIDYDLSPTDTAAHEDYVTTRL
Assay [6] has the same target. The assay can be described thus: inhibitors of mouse TRPC4 channel, confirmation, cell-based, second round, Fluo4, HEK293 TRPC4beta/mu-opioid, 1 µM (AID 2637;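 active = calcium signal ratio cut to more than 3 SD under the fully stimulated control mean yet still positive, in both repeats and the primary screen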;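 as to inhibition: percent of integrated ratio relative to wells lacking test compound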). To be noted: Fluo4 calcium flux, DAMGO, at 1 µM; active compounds read high.
Assay [7] has the same target. Briefly: mouse TRPC4 channel activators, dose response, cell-based, HEK293 TRPC4/mu-opioid, Fluo-4 calcium (AID 434937;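 active = primary screen activator hit with a dose response curve and TRPC4 channel activation at any tested dose; inactive = no activation, no dose response, or not a primary hit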).
For assay [8] the target is unchanged. Briefly: TRPC4 positive allosteric modulators, dose response, cell-based, HEK293 TRPC4/mu-opioid, Fluo-4 calcium, EC20 DAMGO (AID 434941).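 Also: calcium entry triggered by an EC20 dose of DAMGO at the co-expressed mu-opioid receptor.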
The target in assay [9] is Short transient receptor potential channel 6 (Mus musculus) (UniProt Q61143). Briefly: inhibition of mouse TRPC6 channel, confirmation, selectivity assay for TRPC4 inhibitor project, cell-based, HEK293, membrane potential dye, duplicate (AID 434948;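 active = active in primary screen and both duplicates, each dropping signal beyond three positive-control SD with fluorescence still positive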). Particulars: HEK293 TRPC6, membrane potential dye fluorescence, at 10 µM, stimulated with maximal-effect acetylcholine; active compounds read high.
Sequence of Short transient receptor potential channel 6 (Mus musculus) (Q61143 whole entry, looked up): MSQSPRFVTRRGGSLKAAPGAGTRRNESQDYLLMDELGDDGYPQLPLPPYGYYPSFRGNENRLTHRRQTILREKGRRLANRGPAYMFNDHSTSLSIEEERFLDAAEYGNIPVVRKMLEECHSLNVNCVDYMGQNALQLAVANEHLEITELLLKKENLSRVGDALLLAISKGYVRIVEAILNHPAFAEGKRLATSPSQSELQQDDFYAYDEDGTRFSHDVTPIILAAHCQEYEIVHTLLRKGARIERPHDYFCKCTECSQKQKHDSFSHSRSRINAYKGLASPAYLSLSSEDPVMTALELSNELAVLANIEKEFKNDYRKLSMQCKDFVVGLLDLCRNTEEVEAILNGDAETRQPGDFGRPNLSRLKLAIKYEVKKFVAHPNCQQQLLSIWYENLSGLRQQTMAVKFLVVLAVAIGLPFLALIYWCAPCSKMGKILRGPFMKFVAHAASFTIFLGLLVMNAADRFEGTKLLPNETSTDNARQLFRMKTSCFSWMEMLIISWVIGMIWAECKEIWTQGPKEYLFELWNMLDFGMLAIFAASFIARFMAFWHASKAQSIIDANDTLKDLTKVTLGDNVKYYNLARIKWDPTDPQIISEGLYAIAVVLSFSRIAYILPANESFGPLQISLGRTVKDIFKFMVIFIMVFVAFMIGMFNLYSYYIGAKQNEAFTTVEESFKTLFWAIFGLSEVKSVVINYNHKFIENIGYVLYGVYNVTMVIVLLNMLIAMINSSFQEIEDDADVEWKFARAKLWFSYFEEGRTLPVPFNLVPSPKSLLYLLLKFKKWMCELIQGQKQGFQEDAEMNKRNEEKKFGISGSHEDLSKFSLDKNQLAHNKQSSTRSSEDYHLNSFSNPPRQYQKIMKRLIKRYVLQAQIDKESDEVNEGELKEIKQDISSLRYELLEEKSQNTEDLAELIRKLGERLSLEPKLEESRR

Assay [10] shares this target. The assay can be described thus: activation of mouse TRPC6 channel, confirmation, selectivity assay for TRPC4 activator project, cell-based, HEK293, membrane potential dye, duplicate (AID 434950;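 active = membrane potential signal rise above negative control mean plus 3 SD in both duplicates, also active in the earlier TRPC4 screen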). To be noted: HEK293 TRPC6, membrane potential fluorescence, at 10 µM; active compounds read high.
The target is the same in assay [11]. Briefly: TRPC6 potentiation by TRPC4 potentiator hits, confirmation, selectivity assay for TRPC4 potentiator project, HEK293 cells, membrane potential dye, duplicate (AID 434952;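 active = compound raising the membrane signal above positive-control mean plus 3 SD in both repeats, and a primary screen hit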). To be noted: HEK293 TRPC6, membrane potential dye fluorescence, at 10 µM, maximal acetylcholine added after compound; active compounds read high.
Assay [12] addresses Short transient receptor potential channel 4 (Mus musculus) (UniProt Q9QUQ5). The assay can be described thus: calcium flux activators in TRPC4/5HT1a cells, counter-screen for TRPC4 activator project, cell-based, second counter screen, HEK293 TRPC4/5HT1a, Fluo-4 (AID 434977;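 active = calcium signal rise above buffer-control mean plus 5 SD in both duplicates, and also a hit in the primary screen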). To be noted: Fluo-4 calcium flux, at 10 µM; active compounds read high.
Assay [13] can be described thus: calcium flux inhibitors in TRPC4/5HT1a cells, confirmation, counter-screen for TRPC4 inhibitor project, cell-based, second counter screen, HEK293 TRPC4/5HT1a, Fluo-4 (AID 434978;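 active = primary screen active whose calcium signal fell more than 3 SD beyond the full-serotonin control mean in both duplicate plates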;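 as to outcome: serotonin given first at submaximal then at maximal dose after compound preincubation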). Particulars: Fluo-4 calcium flux, at 10 µM, serotonin added to trigger calcium flux; active compounds read high.
Assay [14] relates to TRPC4 (mouse), co-expressed with 5HT1a in HEK293. The assay can be described thus: calcium flux potentiators in TRPC4/5HT1a cells, confirmation, counter-screen for TRPC4 potentiator project, cell-based, second counter screen, HEK293 TRPC4/5HT1a, Fluo-4 (AID 434979;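 active = signal rise over 3 SD above mean of control wells given weak agonist, in both repeats and first screen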). To be noted: Fluo-4 calcium flux, at 10 µM, serotonin added at its EC20 dose; active compounds read high.
A short description of assay [15]: calcium flux activation in mu-opioid HEK293 cells, confirmation, counter-screen for TRPC4 activator project, cell-based, HEK293 mu-opioid receptor line (AID 449723;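 active = hit in primary screen, with calcium signal over 5 SD above buffer well mean in both duplicates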;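 also: counter screen cells carry the mu-opioid receptor alone and lack TRPC4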). To be noted: Fluo-4 calcium fluorescence, at 10 µM; active compounds read high.
Assay [16] in a line: calcium flux enhancement in mu-opioid HEK293 cells, confirmation, counter-screen for TRPC4 allosteric potentiator project, cell-based, HEK293 mu-opioid receptor line (AID 449724;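 active = calcium signal rise more than 3 SD above the low-dose agonist control mean, in both duplicate plates and the primary screen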;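 also: HEK293 cells carrying mu-opioid receptor only with no TRPC4 channel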). To be noted: Fluo-4 calcium flux, at 10 µM, compound added before EC20 DAMGO stimulus; active compounds read high.

On to `COC(=O)c1cccc(Nc2c3c(nc4ccccc24)CCC3)c1`, for which the result in [1], in assay [2], in assay [3], in assay [4], in [6] and in [7] was inactive. The result in [8], in assay [9], in [10], in [11], in assay [12] and in assay [14] was inactive. The outcome in assay [15] and in [16] was inactive. In addition, the values for the inhibition in [5] and in [13] were 96% (active) and 30.4% (active), respectively.
For the compound `O=C(CSc1nc(=O)n(CCN2CCOCC2)c2c1CCC2)Nc1ccc(OC(F)(F)F)cc1`, the outcome in [1], in [2], in assay [3], in [4], in assay [6] and in assay [7] was inactive. Besides, the outcome in [8], in [9], in assay [10], in [11], in [12] and in [13] was inactive. Further, the result in [14], in assay [15] and in assay [16] was inactive. Also, the inhibition (as a rule, the drop in the measured response relative to a control, in per cent) in [5] was 69% (active).
Consider `CC(C)(C)CC(C)(C)NCC(O)COc1ccc2c(c1)CCC2` (stereo not given), for which the result in assay [1], in [2], in [3], in assay [4], in assay [6] and in assay [7] was inactive. Besides, the outcome in assay [8], in [9], in assay [10], in [11], in assay [12] and in [13] was inactive. The outcome in assay [14], in [15] and in assay [16] was inactive. Also, in assay [5], the inhibition was 100% (active).
Regarding `Cc1cc(/C=C2/C(=N)N3C(=NC2=O)SN=C3S(C)(=O)=O)c(C)n1-c1ccccc1F`, the outcome in [1], in assay [2], in [3], in [4], in [5] and in assay [6] was inactive. The result in assay [7], in assay [8], in assay [9], in assay [10], in [11] and in assay [12] was inactive. Also, the outcome in assay [13], in assay [14], in assay [15] and in assay [16] was inactive.
Turning to `Cc1ccn2c(CNCCCn3cccn3)c(C(=O)N3CCCCCC3)nc2c1`, the outcome in assay [1], in [2], in assay [3], in [4], in assay [7] and in [8] was inactive. Moreover, the compound was classed as inactive in assay [9], in assay [10], in assay [11], in [12], in assay [13] and in assay [14]. In addition, the result in [15] and in assay [16] was inactive. For the same compound, the inhibition was 78% (active) in [5] and 47% (active) in [6].
With `C=CCn1cnc2scc(-c3ccc(CC)cc3)c2c1=O`, the result in assay [1], in [2], in assay [3], in assay [4], in assay [6] and in assay [7] was inactive. The outcome in [8], in assay [9], in [10], in [11], in assay [12] and in [13] was inactive. Further, the outcome in assay [14], in [15] and in [16] was inactive. In [5], the inhibition is 57% (active).
Turning to `Cc1c(N)c(C(C)(C)C)cc(C(C)(C)C)c1[N+](=O)[O-]`, the outcome in [1], in assay [2], in assay [3], in assay [4], in [6] and in [7] was inactive. Also, the outcome in assay [8], in [9], in assay [10], in assay [11], in assay [12] and in [14] was inactive. The result in assay [15] and in [16] was inactive. In addition, the inhibition is 92% (active) in assay [5] and 29.4% (active) in assay [13].
In the case of `O=C(CCN1CCc2ccccc2C(O)(c2ccccc2)C1)c1ccc2c(c1)OCCO2` (stereo not given), the result in [1], in assay [2], in [3], in assay [4], in assay [5] and in assay [6] was inactive. Moreover, the outcome in assay [7], in assay [8], in [9], in assay [10], in assay [11] and in assay [12] was inactive. The result in assay [14], in assay [15] and in assay [16] was inactive. Besides, in assay [13], the inhibition was 39.2% (active).
In the case of `O=C1CN=C(Nc2cccc(C(F)(F)F)c2)N1C1CCCC1`, the outcome in assay [1], in assay [2], in [3], in assay [4], in [6] and in [7] was inactive. Besides, the outcome in assay [8], in [9], in assay [10], in assay [11], in assay [12] and in assay [14] was inactive. Besides, the result in assay [15] and in assay [16] was inactive. For the same compound, the inhibition was 94% (active) in assay [5] and 26.8% (active) in assay [13].
For the compound `COC(=O)c1cccc2c1-c1ccccc1/C2=N/O`, the result in assay [1], in assay [2], in assay [3], in assay [4], in assay [7] and in assay [8] was inactive. Further, the compound was called inactive in assay [9], in assay [10], in assay [11], in [12], in [14] and in assay [15]. Moreover, in assay [16], the outcome was inactive. Also, the inhibition in [5] is 81% (active); in assay [6], 43% (active); in assay [13], 27.9% (active).
With `CCOc1ccc2[nH]c3c(N4CCN(c5ccccn5)CC4)ncnc3c2c1`, the outcome in assay [1], in assay [2], in [3], in assay [4], in assay [6] and in assay [7] was inactive. In addition, the outcome in assay [8], in [9], in assay [10], in assay [11], in assay [12] and in assay [13] was inactive. Moreover, the result in [14], in assay [15] and in [16] was inactive. In addition, the inhibition in assay [5] is 83% (active).
For `OCCCNc1c2ccccc2nc2ccccc12`, the outcome in assay [1], in [2], in [3], in [4], in assay [6] and in assay [7] was inactive. Besides, the outcome in assay [8], in assay [10], in assay [11], in assay [12], in [14] and in assay [15] was inactive. For the same compound, the outcome in assay [16] was inactive. Moreover, the inhibition in assay [5] was 92% (active); in assay [9], 39.5% (active); in assay [13], 41.8% (active).
In the case of `CCCSc1nc(N)nc(-c2cccs2)c1C#N`, the outcome in assay [1], in [2], in assay [3], in [4], in assay [7] and in assay [8] was inactive. The call in [9], in assay [10], in [11], in assay [12], in assay [14] and in assay [15] was inactive. Further, the outcome in [16] was inactive. The inhibition in [5] is 89% (active); in [6], 50% (active); in [13], 36.8% (active).
For `C=C(c1ccc(O)cc1)c1ccc(O)cc1`, the result in assay [1], in [2], in assay [3], in [4], in assay [7] and in [8] was inactive. The compound was classed as inactive in [9], in [10], in assay [11], in [12], in [14] and in assay [15]. Moreover, the outcome in assay [16] was inactive. In addition, the inhibition is 89% (active) in assay [5], 47% (active) in [6] and 29.6% (active) in assay [13].
On to `O=C(Nc1ccnn1C1CCN(CCCC2CCCC2)CC1)c1ccccc1Cl`, for which the outcome in assay [1], in assay [2], in [3], in [4], in [6] and in [7] was inactive. Further, the outcome in assay [8], in assay [9], in assay [10], in assay [11], in assay [12] and in assay [13] was inactive. Also, the result in assay [14], in assay [15] and in assay [16] was inactive. Further, in assay [5], the inhibition was 97% (active).
